Measurements: PubChem BioAssay (Tox21)
Several values for one entry are separate records, joined by “and”; a condition that tells them apart may be missing. Equal entries are not always repeated. Records with an inconclusive call do not appear. Entries that show only a call come without a potency. The source holds several records for some structures; these can differ, active in one and inactive in another. Activity calls are given as the source filed them. Calls come from the whole dose curve; as a rule, active = well fitted activation curve with a large enough effect in the repeat runs; inconclusive = weak or mixed curves; inactive = flat fitted curve, though single readings scatter.

Assay: A CellTox Green Cytotoxicity Assay to monitor cytotoxicity in HEK293 cells - 24 hour (AID 1224875)
Conditions: CellTox Green fluorescence; series mostly up to 76.8 µM; activity change: at the top concentration
Procedure, shortened: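 Homogeneous no-lysis format: HEK293 cell suspension mixed with CellTox Green reagent, seeded, incubated 5 h at 37 C/5% CO2, then dosed by pintool with compound in DMSO.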
Note: nearly all actives have a fitted effect of over 45% in size.

| Compound | Potency | activity change |
| --- | --- | --- |
| CCCCC(CC)COC(=O)C(C#N)=C(c1ccccc1)c1ccccc1 (stereo unspecified) | inactive |  |
| CC(C)CC(=O)CC(C)C | inactive |  |
| Nc1cc([N+](=O)[O-])ccc1O |  | -1.94% (inactive) |
| CCC(O)OC(O)CC (stereo unspecified) | inactive |  |
| CCCCCCCCCCCCCCCO | inactive |  |
| O=C(CC(C(=O)OC1CCCCC1)S(=O)(=O)O)OC1CCCCC1 (stereo unspecified) | inactive |  |
| C[C@H]1C[C@@H]2[C@H]([C@@H](O)C[C@@]3(C)[C@H]2CC[C@]3(O)C(=O)CO)[C@@]2(C)C=CC(=O)C=C12 | inactive |  |
| N[C@@H](Cc1cc(I)c(Oc2cc(I)c(O)c(I)c2)c(I)c1)C(=O)O | inactive |  |
| Fc1ccc(Br)cc1 | inactive |  |
| CCCCCC1=CCCC1=O | inactive |  |
| CC(C)(N)CO | inactive |  |
| OCC(CO)(CBr)CBr |  | -11.1% (inactive) |
| CC(=O)CC(=O)Nc1ccccc1C | inactive |  |
| O=c1[nH]nnc2ccccc12 | inactive |  |
| OC[C@H]1O[C@@](CO)(O[C@H]2O[C@H](CO)[C@@H](O)[C@H](O)[C@H]2O)[C@@H](O)[C@@H]1O |  | -12% (inactive) |
| COS(C)(=O)=O | inactive |  |
| COCCCOc1ccnc(CS(=O)c2nc3ccccc3[nH]2)c1C (stereo unspecified) |  | -3.31% [at 35.3 µM, stronger effect = higher value] (inactive) |
| O=P(OC(CCl)CCl)(OC(CCl)CCl)OC(CCl)CCl | inactive |  |
| COc1ccc(Nc2ccccc2)c(C)c1 | inactive |  |
| O=C(O)c1ccccc1C(c1ccc(O)cc1)c1ccc(O)cc1 | inactive |  |
| CC[C@H](C)C(=O)O[C@H]1C[C@@H](C)C=C2C=C[C@H](C)[C@H](CC[C@@H]3C[C@@H](O)CC(=O)O3)[C@H]21 |  | 1.51% (inactive) |
| CSCCC=O | inactive |  |
| Cc1cccnc1 | inactive |  |

Assay: A CellTox Green Cytotoxicity Assay to monitor cytotoxicity in HepG2 cells - 16 hour (AID 1224876); note: potency is the fitted concentration of half-maximal effect
Conditions: CellTox Green fluorescence; series mostly up to 76.8 µM; cytotoxicity increase: at the top concentration
Procedure, shortened: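 Fluorescent DNA-binding dye, 600 HepG2 cells/well, 5 h preincubation then compound in DMSO; same plates read at 0–40 h, 37 C.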

| Compound | Potency | cytotoxicity increase |
| --- | --- | --- |
| CCCCC(CC)COC(=O)C(C#N)=C(c1ccccc1)c1ccccc1 (stereo unspecified) | inactive |  |
| OCCOCCOCCO | inactive |  |
| CC(C)CC(=O)CC(C)C | inactive |  |
| Nc1cc([N+](=O)[O-])ccc1O | inactive |  |
| Cc1cccc(O)c1 | inactive |  |
| CCC(O)OC(O)CC (stereo unspecified) | inactive |  |
| CCCCCCCCCCCCCCCO | inactive |  |
| O=C(CC(C(=O)OC1CCCCC1)S(=O)(=O)O)OC1CCCCC1 (stereo unspecified) | inactive |  |
| C[C@H]1C[C@@H]2[C@H]([C@@H](O)C[C@@]3(C)[C@H]2CC[C@]3(O)C(=O)CO)[C@@]2(C)C=CC(=O)C=C12 | inactive |  |
| N[C@@H](Cc1cc(I)c(Oc2cc(I)c(O)c(I)c2)c(I)c1)C(=O)O | inactive |  |
| O=C(Oc1ccccc1)c1ccccc1 | inactive |  |
| CCc1cccc(C)c1N | inactive |  |
| ON=C1CCCCC1 | inactive |  |
| Fc1ccc(Br)cc1 | inactive |  |
| CCCCCCCCCCCCc1ccccc1 | inactive |  |
| CCCCCC1=CCCC1=O | inactive |  |
| CC(C)(N)CO | inactive |  |
| OCC(CO)(CBr)CBr | inactive |  |
| CC(=O)CC(=O)Nc1ccccc1C | inactive |  |

| Compound | Potency | cytotoxicity increase |
| --- | --- | --- |
| CCC(O)OCCCOC (stereo unspecified) | inactive |  |
| O=c1[nH]nnc2ccccc12 | inactive |  |
| OC[C@H]1O[C@@](CO)(O[C@H]2O[C@H](CO)[C@@H](O)[C@H](O)[C@H]2O)[C@@H](O)[C@@H]1O | inactive |  |
| COS(C)(=O)=O | inactive |  |
| COCCCOc1ccnc(CS(=O)c2nc3ccccc3[nH]2)c1C (stereo unspecified) | inactive |  |
| O=P(OC(CCl)CCl)(OC(CCl)CCl)OC(CCl)CCl | inactive |  |
| COc1ccc(Nc2ccccc2)c(C)c1 | inactive |  |
| CC1=C(C)S(=O)(=O)CCS1(=O)=O | inactive |  |
| C=C(C)C(=O)O[C@H]1C[C@@H]2CC[C@@]1(C)C2(C)C | inactive |  |
| CN(C)CCOCCN(C)C | inactive and 43.6 µM (active) |  |
| CN(C)CCCN | inactive |  |
| Nc1ccccc1[N+](=O)[O-] | inactive |  |
| O=C(O)c1ccccc1C(c1ccc(O)cc1)c1ccc(O)cc1 | inactive |  |
| CC[C@H](C)C(=O)O[C@H]1C[C@@H](C)C=C2C=C[C@H](C)[C@H](CC[C@@H]3C[C@@H](O)CC(=O)O3)[C@H]21 | 49.6 µM (active) and inactive and 16.9 µM (active) |  |
| O=C(O)CCCC[C@@H]1SC[C@@H]2NC(=O)N[C@@H]21 | inactive |  |
| CCCCC(CC)COC(=O)CS (stereo unspecified) |  | 0.309% (inactive) |
| CSCCC=O | inactive |  |
| c1ccc2c(c1)ccc1ccccc12 | inactive |  |
| Cc1cccnc1 | inactive |  |
